TEAD-YAP inh = TEAD-YAP interaction inhibition; hit rate 1.4% among 640,000; inhibition, % at 9.12 µM; HEK-TIYL cells, TEAD-Gal4/YAP UAS-luciferase luminescence; in the data active means inhibition above about 32%
FBW7 act = human FBW7 E3 ligase activation, primary screen | AlphaScreen FBW7–phospho-cyclin E peptide binding, activator screen | hit rate 0.13% among 650,000 | normalized activity (activation), % at 26.1 µM; in the data active means normalized activity above about 1.9%;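 further: purified mutant Fbw7 with reduced substrate affinity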
MITF primary = blocks human microphthalmia-associated transcription factor; hit rate 0.91% among 650,000; inhibition, % at 2.6 µM; AID 1259374; AlphaScreen MITF homodimerization, bead proximity signal; O75030; in the data active means inhibition above about 50%
GPR151 ag = human GPR151 activation; AID 1508602; hit rate 1% among 650,000; Q8TDV0; PathHunter beta-arrestin GPR151 cells, luminescence; activation, % at 11.2 µM; in the data active means activation above about 4.9%
Target sequence (Q8TDV0 whole entry, looked up): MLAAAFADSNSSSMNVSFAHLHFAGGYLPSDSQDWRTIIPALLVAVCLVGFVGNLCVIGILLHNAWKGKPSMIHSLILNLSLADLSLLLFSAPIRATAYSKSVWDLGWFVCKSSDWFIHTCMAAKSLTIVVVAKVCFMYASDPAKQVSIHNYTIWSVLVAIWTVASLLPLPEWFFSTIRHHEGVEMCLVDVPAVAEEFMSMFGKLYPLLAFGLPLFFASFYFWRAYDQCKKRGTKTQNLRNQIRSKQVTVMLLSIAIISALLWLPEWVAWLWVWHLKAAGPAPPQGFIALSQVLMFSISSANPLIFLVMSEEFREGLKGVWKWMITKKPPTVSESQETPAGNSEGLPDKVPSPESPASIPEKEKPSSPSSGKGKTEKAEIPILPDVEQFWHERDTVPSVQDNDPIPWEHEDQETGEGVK
Of the large screens only hits and unclear results are named; the others gave an inactive call. Sampled rows, rich in hits. Any-hit rate of the full collection: about 3.5%.

N#CS/C=C/C(=O)c1ccccc1	TEAD-YAP inh 51.5
CCN(CC)S(=O)(=O)c1ccc2nc[nH]c2c1	none
CCC(=O)NC(c1ccccc1Cl)c1cc([N+](=O)[O-])c2cccnc2c1O (stereo unspecified)	MITF primary 72
O=C(Nc1ccc(-c2ccc(NC(=O)c3cccc(F)c3)c(C(=O)O)c2)cc1C(=O)O)c1cccc(F)c1	none
Cc1cc(/C=C2\C(=O)NC(=S)N(c3ccc(F)cc3)C2=O)c(C)n1-c1cccnc1	MITF primary 109.8
O=C(CCc1ccccc1)c1ccccc1	none
c1cncc(CN2CCOc3ccc(CN4CCc5ccccc5C4)cc3C2)c1	none
COc1cccc(C(=O)NC(c2ccccc2OC)c2cc(Cl)c3cccnc3c2O)c1 (stereo unspecified)	TEAD-YAP inh 41
O=C(Nc1ccc2c(c1)CN(C(=O)CN1CCOC1=O)CC2)c1ccccc1Cl	none
C=C1N(CCc2c(C)n(C)c3ccccc23)C(=O)OC12CCCCC2	none
N/C(=N\OC(=O)c1cc(Cl)ccc1Cl)c1ccccn1	TEAD-YAP inh 44
Cn1nnnc1Sc1nc(CN2CCOCC2)nc2scc(-c3cccs3)c12	TEAD-YAP inh 60.6
CCOC(=O)C1CCCn2c1nc1cc(-c3ccc(OC)cc3)sc1c2=O (stereo unspecified)	TEAD-YAP inh 52
COc1ccc(-c2c3cc(O)c(=O)cc-3oc3cc(O)c(O)cc23)cc1C	MITF primary 109
CC1(C)CC(=O)C(Sc2ccc(I)cc2)C(=O)C1	none
Cc1cccc(Cn2c(NCCO)nc3c2c(=O)n(C)c(=O)n3C)c1	TEAD-YAP inh 42
CC(C)(C)C1CCc2c(sc3nc(CCC(=O)N4CCN(c5ccc(F)cc5)CC4)[nH]c(=O)c23)C1 (stereo unspecified)	TEAD-YAP inh 51.6
O=C(Nc1sc2c(c1C(=O)O)CCC2)c1ccc(Br)cc1	none
CC1=CC(C)(C)N(C(=O)c2ccc(NS(C)(=O)=O)cc2)c2ccc(C)cc21	TEAD-YAP inh 59
Cc1ccc(C2/C(=C(/O)c3ccccc3)C(=O)C(=O)N2CCCN2CCOCC2)o1 (stereo unspecified)	none
Fc1ccc(C(CCCN2CCN3CCCC3C2)c2ccc(F)cc2)cc1 (stereo unspecified)	none
N#Cc1cc(C#N)c(SCC2COc3ccccc3O2)nc1N (stereo unspecified)	none
Cc1cc2ccccc2cc1Cn1c(-n2ccnc2)nc2c1c(=O)n(C)c(=O)n2C	none
O=C(CN1C(=O)c2cccc([N+](=O)[O-])c2C1=O)OCc1ccc(C(=O)c2ccccc2)cc1	none
CCOC(=O)c1c(-c2ccco2)csc1NC(=O)CN1CCN(C)CC1	none
CCSC1=C(C#N)C(c2ccc(Cl)cc2)CC(=O)N1 (stereo unspecified)	none
COc1ccc(-c2noc(-c3cccc(C)c3)n2)cc1	none
COc1ccccc1OCCn1c(=O)c2cc3c(=O)n(CCOc4ccccc4OC)c(=O)c3cc2c1=O	none
COc1ccc(C(NC(=O)c2ccccc2)c2ccc3cccnc3c2O)cc1 (stereo unspecified)	TEAD-YAP inh 38
O=C(O)CN1C(=O)C(=O)/C(=C(\O)c2ccccc2)C1c1ccccc1F (stereo unspecified)	none
CC12CCC(C(=O)Nc3ccc(Br)cc3)(C(=O)C1=O)C2(C)C (stereo unspecified)	none
COc1ccccc1NC(=O)CSc1nc2cc3c(cc2cc1C#N)OCCO3	TEAD-YAP inh 62
COCCNc1ccnc2c(-c3ccccc3Cl)cnn12	TEAD-YAP inh 57.9
CCN(CC)c1ccc(/C=C2/C(=O)N(c3ccccc3)N=C2C)cc1	MITF primary 68
Cc1cc(Nc2ccc3c(c2)OCCO3)nc(-n2nc(C)cc2C)n1	TEAD-YAP inh 87.5
COc1ccc(OCc2cccc(C(=O)O)c2)cc1	TEAD-YAP inh 93.5
CCCCOc1ccc(C(=O)Nc2ccc(NC(=O)c3cccs3)cc2)cc1	none
CC1=NOC(=O)/C1=C\c1cc(Br)c(O)c(Br)c1	MITF primary 67.8
Cc1cccc(N2CCC(NC(=O)CC3C(=O)NCCN3CC(C)(C)C)CC2)c1 (stereo unspecified)	none
CC[n+]1ccc(/C=C/c2ccc(OC)cc2OC)cc1	TEAD-YAP inh 41.9
Cc1ccc(Cc2cnc(NC(=O)CCc3ccc(C)o3)s2)cc1	TEAD-YAP inh 66.9
Cc1cc(OCC(=O)Nc2ccncc2)cc(C)c1Br	TEAD-YAP inh 33
Cc1cc2cc(C(c3nnnn3C(C)(C)C)N3CCN(C)CC3)c(=O)[nH]c2cc1C (stereo unspecified)	none
Cc1ccc(C)c(S(=O)(=O)Nc2ccc3scnc3c2)c1	TEAD-YAP inh 39
O=C(NCc1cccc(C(F)(F)F)c1)c1cccc(N2CCC(N3CCOCC3)CC2)n1	TEAD-YAP inh 36
COc1cccc(/C=N/Nc2ccc3ccccc3n2)c1OC	TEAD-YAP inh 98
COCC(=O)NCc1ccc(Cl)cc1	none
CCn1ccnc1C(O)c1ccc(OCc2ccccc2)cc1 (stereo unspecified)	none
CC(C)N1C/C(=C/c2cccnc2)C(=O)/C(=C/c2cccnc2)C1	TEAD-YAP inh 52
CCN(CC)C(=O)C1CCCN(c2nc(NCCN(C(C)C)C(C)C)c3ncn(-c4ccccc4)c3n2)C1 (stereo unspecified)	TEAD-YAP inh 41
O=C1CCCCN1c1cccc(NS(=O)(=O)c2ccccc2)c1	none
Cc1cccc(NC(c2cccc(Cl)c2)c2ccc3cccnc3c2O)n1 (stereo unspecified)	TEAD-YAP inh 48
Cc1nc2cc(NCc3nc4ccccc4n3C)ccc2n1C	TEAD-YAP inh 80.9
CCNc1nc(C#N)nc(N2CCCCC2)n1	TEAD-YAP inh 41
N#CCSc1ccc2nnc(-c3ccncc3)n2n1	TEAD-YAP inh 39.7
Cc1cc(NCCOc2ccccc2)nc(Nc2ccccc2)n1	none
COc1ccc(/C=C/c2ccc(N)cc2)cc1	TEAD-YAP inh 41.4
COc1cc2c(cc1OC)C(COc1ccccc1OC)N(C(=O)c1ccccc1[N+](=O)[O-])CC2 (stereo unspecified)	none
c1ccc(Oc2cccc(CSc3nc4ccccc4[nH]3)c2)cc1	TEAD-YAP inh 34
COc1ccc2oc(=O)c(-c3csc(Nc4cccc(Cl)c4C)n3)cc2c1	none
Cc1nc(CN(C)C(=O)c2cc(COc3ccc4ncccc4c3)on2)cs1	TEAD-YAP inh 37
CCc1nc(SCC(=O)c2ccc(OC)c(C)c2)n[nH]1	none
CC1(C)c2ssc(=S)c2-c2ccccc2N1C(=O)CN1CCOCC1	none
CC(C)N(CCNc1nc(Nc2nccc3ccccc23)nc2c1ncn2Cc1ccc(C(F)(F)F)cc1)C(C)C	none
CC1CN(CCOc2ccc(Cl)cc2Cl)CC(C)O1 (stereo unspecified)	none
CCOC(=O)c1cc(-c2ccccc2)n(CCCN2CCOCC2)c1C	none
